This is a sample that favours compounds with a hit; in the whole collection about 17% have one here.
DT40 TDP1 no CPT – qHTS for Inhibitors of human tyrosyl-DNA phosphodiesterase 1 (TDP1): qHTS in cells in absence of CPT | DT40 Tdp1-/- hTDP1 cells, no CPT, ATP luminescence, 48 h | Potency, µM (top dose mostly 46.2 µM), for the others: at the highest dose activity change, negative = growth inhibition, most hits filed as inhibitors | 420,000 compounds, 15% hits | AID 686978, 2013; also: % is scaled to controls: 0 for no effect and ±100 for the full control effect; nearly all actives have a fitted effect of over 55% in size
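Compound effects on proliferation are scored in DT40 Tdp1-/-;hTDP1 cells in the absence of CPT. ATP levels (CellTiter-Glo luminescence) are recorded after a ≥48 hr, 37 °C incubation.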
DT40 TDP1 CPT – qHTS for Inhibitors of human tyrosyl-DNA phosphodiesterase 1 (TDP1): qHTS in cells in presence of CPT | chicken DT40 Tdp1-/-;hTDP1 cells + 20 nM CPT, ATP luminescence, 48 h | Potency, µM (titrated, usually from 46.2 µM), without a hit: top-dose activity change, negative = growth inhibition, actives largely listed as inhibitors | 420,000 compounds, 12% hits; also: % is scaled to controls: 0 for no effect and ±100 for the full control effect; nearly all actives have a fitted effect of over 55% in size
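Chicken DT40 Tdp1-/- cells complemented with human TDP1, 400 cells/well, exposed to compounds plus 20 nM camptothecin for at least 48 h at 37 C; viability read as ATP content by CellTiter-Glo luminescence.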
ClpP mod – qHTS Assay for Activators of ClpP | AID 651965, 2013 | Potency, µM (series often up to 57.5 µM), for the others: at the top dose activity change, negative = active | purified B. subtilis ClpP, FRET peptide cleavage, 20 min | 340,000 compounds, 1.9% hits | ATP-dependent Clp protease proteolytic subunit (Bacillus subtilis (strain 168)), P80244; active = well fitted falling curve with a large enough effect; inconclusive = small, poorly fitted or top-dose-only effect; inactive = no such curve, though single readings can be large or run the other way; also: the source files actives as falling curves though it sought activators and does not explain the sign; nearly all actives have a fitted effect of over 65% in size
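Purified B. subtilis ClpP, 10 microg/mL final in Tris/HCl pH8 with KCl, BSA, glycerol and Tween-20, cleaved an Abz/nitrotyrosine-quenched decapeptide. Fluorescence (ex 320, em 430) was read at 0 and 20 min at room temperature. Delta was normalized to 5.8 microM ADEP and DMSO/no-enzyme controls.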
TDP1 inh – qHTS Assay for Inhibitors of Tyrosyl-DNA Phosphodiesterase (TDP1); Tyrosyl-DNA phosphodiesterase 1 (Homo sapiens), Q9NUW8; recombinant TDP1, AlphaScreen DNA substrate cleavage; AID 485290, 2010; 350,000 compounds, 0.28% hits; Potency, µM (series often up to 130 µM), without a hit: at the highest dose activity change, negative = inhibition, actives largely listed as inhibitors; also: % is scaled to controls: 0 for no effect and ±100 for the full control effect; nearly all actives have a fitted effect of over 40% in size
Target sequence (Q9NUW8 whole entry, looked up): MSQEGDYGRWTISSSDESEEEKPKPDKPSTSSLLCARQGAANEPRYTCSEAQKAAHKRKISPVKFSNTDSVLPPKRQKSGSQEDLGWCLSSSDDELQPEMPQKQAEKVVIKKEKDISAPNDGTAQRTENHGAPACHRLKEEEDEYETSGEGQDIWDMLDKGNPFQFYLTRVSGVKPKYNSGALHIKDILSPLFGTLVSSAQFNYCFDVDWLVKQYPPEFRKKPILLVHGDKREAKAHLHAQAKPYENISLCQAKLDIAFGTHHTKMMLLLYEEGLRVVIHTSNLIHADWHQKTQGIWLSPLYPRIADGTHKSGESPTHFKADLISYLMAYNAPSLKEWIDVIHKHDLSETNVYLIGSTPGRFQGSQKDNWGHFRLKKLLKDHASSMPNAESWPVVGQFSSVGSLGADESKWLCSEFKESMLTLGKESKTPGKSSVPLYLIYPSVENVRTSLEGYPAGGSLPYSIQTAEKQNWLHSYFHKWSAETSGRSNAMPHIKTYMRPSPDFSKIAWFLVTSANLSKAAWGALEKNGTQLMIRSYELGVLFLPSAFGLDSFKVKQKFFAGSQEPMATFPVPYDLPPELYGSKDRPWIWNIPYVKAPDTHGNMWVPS
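Recombinant human Tdp1 (E. coli-expressed, 1 nM final) preincubated with compounds 15 min at room temperature, then 5'-biotin/3'-phosphotyrosine-FITC DNA substrate (15 nM final) added for 5 min. AlphaScreen beads (10 ug/ml final) added 10 min; cleavage lowers signal.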
* hit, by the source's call; ? = inconclusive; · = not tested or not shown; ! = not confirmed by another sample; [ ] = remark or other dose. Unless noted, calls follow the shape of the dose curve; as a rule, active = well fitted curve in the direction sought with a large enough effect; inconclusive = small, poorly fitted or top-dose-only effect, or another doubt; inactive = no such curve, though single readings can be large; an effect the other way counts as inactive or inconclusive. Potency is read from the fitted curve at half-maximal effect.

SMILES | DT40 TDP1 no CPT | DT40 TDP1 CPT | ClpP mod | TDP1 inh
COc1ccc(C2=CC(c3ccc4c(c3)OCO4)c3c(c4ccccc4oc3=O)O2)cc1OC (configuration not stated) | 21µM* | 15µM* | ? | ·
CN1[C@H]2CC(=O)C[C@@H]1[C@@H](O)C2 | · | · | · | 6%[21 µM]
O=C(COc1ccc(Cl)cc1)N1CCN(Cc2ccc([N+](=O)[O-])cc2)CC1 | 23µM* | ? | 2% | 0%
CC(c1nc2ccccc2c(=O)[nH]1)N(C)CCOc1ccc(Cl)cc1 (configuration not stated) | 18µM* | 21µM* | 2% | 4%
CCOC(=O)c1c(C)[nH]c(C)c1S(=O)(=O)NCC(=O)N1CCN(c2cc(Cl)ccc2C)CC1 | 18µM* | 23µM* | -4% | 11%
C=CC=O | · | · | · | -3%
Cc1ccccc1OCC(=O)Nc1ccccc1C(=O)OCc1cc(=O)n2nc(C3CC3)sc2n1 | 1.6µM* | 1.6µM* | -6% | 1%
CCOc1ccc2nc(NC(=O)c3cccn(Cc4ccccc4)c3=O)sc2c1 | ? | ? | 0% | 3%
CC1O[C@@H](O[C@@H]2C(O)C[C@H](O[C@@H]3C(O)C[C@@H](OC4CC[C@@]5(C)C6CC[C@]7(C)C(C8=CC(=O)OC8)CC[C@@]7(O)C6CC[C@@H]5C4)OC3C)OC2C)CC(O)[C@H]1O (some centres not stated) | 0.73µM* | 1µM* | · | -5%[56.1 µM]
CCOC(=O)[C@]12Cc3cc4c(cc3[C@H]1N(Cc1ccccc1)C(=O)c1ccccc12)OCO4 | 15µM* | ? | -4% | ·
O=C(C1CCCN(S(=O)(=O)c2cccc3nsnc23)C1)N1CCC2(CC1)OCCO2 (configuration not stated) | -8% | -9% | 0% | -5%
CCOC(=O)C(O)(c1ccc(N(C)C(=O)c2ccc(Cl)c(Cl)c2)cc1)C(F)(F)F (configuration not stated) | 13µM* | 21µM* | -14% | 0%
O=Cc1ccc2c(c1)OCO2 | · | · | · | 18%
CC1CCN(C(=O)N2c3ccccc3Sc3ccccc32)CC1 | ? | ? | 0% | 4%
Nc1nc(N)c2nc(CNc3ccc(C(=O)NC(CCC(=O)O)C(=O)O)cc3)cnc2n1 (configuration not stated) | -96% | -81% | 5% | ?
Clc1ccc(-c2nc3ccc(Cl)cn3c2CN2CCOCC2)cc1 | 23µM* | ? | ? | 6%
O=C(NCCc1ccccc1)[C@@H]1CC=C[C@@H]2CCN(Cc3ccc(Cl)c(Cl)c3)C(=O)[C@@H]21 | 10µM* | 4µM* | 2% | ·
CN(C)C1C(=O)C(C(N)=O)=C(O)C2(O)C(=O)C3=C(O)c4c(O)cccc4C(C)(O)C3C(O)C12 (configuration not stated) | 7.3µM* | 10µM* | -4% | ·
CCCCOP(=O)(c1ccc(N(C)C)cc1)C(O)c1ccc(C(C)C)cc1 (configuration not stated) | -18% | ? | -2% | ·
CCCOc1ccc(N2C(=O)CC(N3CC=C(c4ccccc4)CC3)C2=O)cc1 (configuration not stated) | ? | -12% | · | 3%
Cc1cc(OCC(=O)N2CCC(C(N)=O)CC2)c2c3c(c(=O)oc2c1)CCCC3 | -27% | 23µM* | 4% | ·
C[C@@H]1O[C@H](C[N+](C)(C)C)CS1 | · | · | · | 4%[56.1 µM]
CCn1c(C)nc2cc(S(=O)(=O)Nc3ccc(C)cc3)ccc21 | ? | ? | · | 5%
O=[N+]([O-])c1ccccc1-c1ccccc1 | · | · | · | 17%
CC(=O)OCC1=C[C@H]2[C@@H]3C(C)(C)[C@]3(OC(=O)Cc3ccccc3)C[C@@H](C)[C@]2(O)[C@@H]2C=C(C)C(=O)[C@@]2(O)C1 | · | · | · | 8%
SMILES | DT40 TDP1 no CPT | DT40 TDP1 CPT | ClpP mod | TDP1 inh
NC(N)=Nc1ccc2[nH]c3c(c2c1)C[C@]1(O)[C@@H]2Cc4ccc(O)c5c4[C@]1(CCN2CC1CC1)[C@@H]3O5 | ? | -24% | · | -5%[56.1 µM]
CCOC(=O)C1OC1(C)c1ccccc1 (configuration not stated) | · | · | · | 10%
Cc1ccc(C)c(CN2C(=O)c3ccccc3S(=O)(=O)c3ccc(C(=O)N4CCCCCC4)cc32)c1 | ? | ? | -3% | -3%
COc1ccc(CCNC(=O)CCc2c(C)nc3c(-c4ccc(F)cc4)c(C)nn3c2C)cc1OC | 12µM* | 8.2µM* | 1% | 7%
Cc1cccc(NC(=O)Oc2ccc(Cl)c3cccnc23)c1 | 5.2µM* | 12µM* | 1% | ·
COc1cc([C@@H]2c3cc4c(cc3[C@@H](O)[C@H]3COC(=O)[C@H]23)OCO4)cc(OC)c1O | 0.11µM* | 0.1µM* | · | ·
COc1ccccc1NC(=O)c1oc2ccccc2c1NC(=O)COc1cccc(C)c1 | 1% | -9% | 18% | 6%
COP(N)(=O)SC (configuration not stated) | -3% | 0% | · | 8%[56.1 µM]
CC(=O)Oc1ccc(Cl)c2cccnc12 | 8.2µM* | 3.7µM* | · | 18%
CC(=O)N1CCN(Cc2ccc(Cl)nc2)CC1 | 14% | 15% | · | ·
Cc1cc(C)cc(NC(=O)Cn2c(=O)oc3cc(S(=O)(=O)N4CC(C)CC(C)C4)ccc32)c1 (configuration not stated) | ? | ? | 0% | 0%
COc1cc([C@@H]2c3cc4c(cc3[C@@H](O)C3COC(=O)C32)OCO4)cc(OC)c1O (some centres not stated) | · | · | -1% | 0%
CC(=O)OC1CCC2(C)C(=CC(=O)C3C2CCC2(C)C(OC(C)=O)CCC32)C1 (configuration not stated) | ? | ? | -3% | ·
CC(=O)O[C@]1(C)C(=O)OC/C2=C/CN(C)CCC(OC(=O)[C@@](O)(C(C)O)C[C@H]1C)C2=O (some centres not stated) | 16% | 19% | · | ·
CC(OC(=O)COc1ccc(Nc2ccccc2)cc1)C(=O)N(C)c1ccccc1 (configuration not stated) | ? | ? | -5% | ·
Brc1ccc(-[n+]2c(-c3ccccc3)cc(-c3ccccc3)cc2-c2ccccc2)cc1 | 2.6µM* | 10µM* | -12% | 4%
COC(=O)NC/C=C\c1nc(CC/C=C\C(=O)O[C@H]2C[C@H]3CC(=O)O[C@@H](/C=C\CC(C)C)C[C@@H]4CC[C@H](C)[C@H](C[C@@H](OC)C[C@H](C2)O3)O4)co1 | · | · | · | 9%[21 µM]
O=C(CCCCCCCCCCC(=O)NCc1cccnc1)NCc1cccnc1 | ? | ? | · | 1%
CC(C)OCCCNC(=O)c1c(N)n(Cc2cccs2)c2nc3ccccc3nc12 | 18µM* | ? | 10µM* | -9%
C[C@@]12C(=O)N(Cc3ccco3)CC(=O)N1[C@H]1c3ccccc3OC[C@@H]1[C@@H]2c1ccccc1 | ? | ? | 0% | 6%
O=[N+]([O-])c1cccc(CN2CCN(Cc3ccc(Cl)cc3)CC2)c1 | 16µM* | ? | · | -3%
O=C1C=CC2C3C(=O)N(c4ccccc4)C(=O)C3C1N2Cc1ccccc1 (configuration not stated) | 2.3µM* | 2.1µM* | -3% | ·
Cc1nn2c(=O)cc(COC(=O)c3ccccc3NC(=O)c3cccs3)nc2s1 | 10µM* | 9.2µM* | -12% | -1%
C/C=C(\CC)C(=O)NC(N)=O | -13% | 7% | · | ·
CSc1ccccc1NC(=O)CN(C)CC(=O)c1[nH]c(C)c(C(C)=O)c1C | 15µM* | 15µM* | -1% | 2%

Source: PubChem
